Compound activity as filed in PubChem BioAssay.
Compounds with a hit are over-represented: about 7.8% of the library has one in this group of screens.
LASV entry inh = inhibitors of Lassa virus binding or cell entry. Lassa virus pseudotype entry inhibition, cell reporter. Potency, µM (titrated, usually from 37.9 µM), inactives show at the highest dose activity change, negative = inhibition, actives largely listed as inhibitors. 1.2% of 300,000 active. AID 540256; calls by dose curve; tested in HEK293 cells; note: potency is the fitted concentration of half-maximal effect; nearly all actives have a fitted effect of over 50% in size
Vaccinia Venus = inhibitors of vaccinia virus (Venus reporter); 0.46% of 330,000 active; Vaccinia virus Venus reporter expression, fluorescence; Potency, µM (highest dose often 36.5 µM), for inactives: at the top dose activity change, negative = inhibition, actives largely listed as inhibitors; AID 720580; calls by dose curve; tested in A549 cells; note: potency is the fitted concentration of half-maximal effect; nearly all actives have a fitted effect of over 30% in size
HCMV antiviral = human cytomegalovirus inhibition | AID 1259415 | activity change, negative = inhibition, % at 57.5 µM | 4.5% of 410,000 active | HFF cells, HCMV-luciferase reporter, 72 h; stronger effect = lower value; in the data active = activity change below about -60%; inconclusive = no clear call, values can overlap the other calls; inactive = above about -39%
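Cell-based, HFFs, 1000 cells/well, 16 h 37C; cpds in DMSO + HCMV-luc, MOI 1 PFU/cell; 72 h 37C; OneGlo luminescence after 5 min RT; norm. to buffer vs Salinomycin 10uM.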
MARV entry inh = inhibitors of Marburg virus binding or cell entry | Marburg virus pseudotyped entry inhibition, cell reporter | Potency, µM (titrated, usually from 37.8 µM), without a hit: top-dose activity change, negative = inhibition, hits mostly inhibitors | 1.8% of 300,000 active; calls by dose curve; tested in HEK293 cells; note: potency is the fitted concentration of half-maximal effect
HCV inhibitor = HCV inhibition. Huh7.5.1 HCVcc-Cre infection, luciferase reporter, 44 h. Potency, µM (doses to about 41.8 µM), for the others: at the top dose activity change, negative = inhibition, actives largely listed as inhibitors. 3.4% of 340,000 active; active = well fitted inhibition curve with a large enough effect; inconclusive = small, poorly fitted or top-dose-only effect, or another doubt; inactive = no such curve, though single readings can be large or run the other way; note: potency is the fitted concentration of half-maximal effect
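Cells seeded at 1,000/well and cultured 4 h, then compounds added followed by HCVcc-Cre virus (~0.5 moi). After 44 h further culture, luciferase substrate was added, plates held 15 min at room temperature, and luminescence read for 15 sec.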
VACV mCherry inh = inhibitors of vaccinia virus infection (mCherry reporter signal); Vaccinia virus mCherry reporter infection, fluorescence; Potency, µM (series often up to 36.5 µM), for the others: at the highest dose activity change, negative = inhibition, hits mostly inhibitors; 0.63% of 310,000 active; AID 720579; calls by dose curve; tested in A549 cells; note: potency is the fitted concentration of half-maximal effect; nearly all actives have a fitted effect of over 35% in size
An asterisk follows results filed as active; i = inactive; ? = inconclusive; · = no result given; ! = not confirmed by another sample; [ ] = another dose, or the depositor's remark. % is set by controls: 0 for no effect and ±100 for the full control effect.

SMILES	LASV entry inh	Vaccinia Venus	HCMV antiviral	MARV entry inh	HCV inhibitor	VACV mCherry inh
Cc1ccc(Sc2ncccc2COC(=O)Nc2ccccc2)cc1	16µM*	-22%	14	-28%	?	·
CC(C)CC1Nc2ncnc(N3CCOCC3)c2N(Cc2ccc(Cl)cc2)C1=O (stereo not drawn)	·	-16%	-101*!	·	-13%	-4%
Cc1nnc(SCC(=O)Nc2ccc(Br)cc2)[nH]c1=O	30%[46.1 µM]	-6%	-23	?	·	-5%
CN1C(=O)C(C(Nc2ccccc2)c2ccc(Br)cc2)c2ccccc21 (stereo not drawn)	·	·	49	·	·	·
CCCCN(CCCC)S(=O)(=O)c1ccc(NC(=O)c2ccc([N+](=O)[O-])cc2Cl)cc1	?	?	-78*	?	?	?
COc1cc(C(=O)Nc2nonc2-c2ccc(C)c(C)c2)cc(OC)c1OC	6%[46.1 µM]	-4%	-21	8%[46.1 µM]	·	-10%
Cc1cccc(Oc2nc3c(c(=O)n(C)c(=O)n3C)n2C)c1C	28%[46.1 µM]	-3%	16	-1%[46.1 µM]	·	5%
Cc1ccc(CNC(=O)C2CCC(CNS(=O)(=O)c3ccc4c(c3)CCCC(=O)N4)CC2)cc1 (stereo not drawn)	2%[46.1 µM]	1%	36	·	·	-5%
OC(CON=C1c2ccccc2-c2ccccc21)CN1CCNCC1 (stereo not drawn)	?	?	-29	?	2.5µM*	?
NC(=S)N/N=C/c1ccc2c(c1)OCCO2	?	10µM*	70	-9%[46.1 µM]	-22%	11µM*
CCOc1ccc(C2=NC(c3cccs3)=Nc3ccc(CC)cc3N2)cc1OCC	-28%[46.1 µM]	-14%	1	?	·	-8%
FC(F)(F)c1ccccc1CN1CCN(Cc2ccccc2)CC1	-20%	-15%	16	?	27%	i
CC1CCN(C(=O)CSc2ccc(-c3ccc(F)cc3)nn2)CC1	?	-20%	-39	2%	0%	-21%
Cc1ccc(C(=O)c2ccccc2C(=O)OCC(=O)Nc2cccc([N+](=O)[O-])c2)cc1	-25%	?	-35	?	-9%	-18%
O=C(O)c1ccc(C2NCC(c3ccccc3Cl)c3c2[nH]c2ccccc32)cc1 (stereo not drawn)	21%	-4%	-16	?	-6%	-1%
CC(C)c1ccc(Nc2cc(C(=O)NC3CCCCC3)c3ccccc3n2)cc1	12%[46.1 µM]	-2%[7.34 µM]	-17	-27%[46.1 µM]	·	-10%[7.34 µM]
COC(=O)c1sccc1NC(=O)c1ccncc1	-16%	3%	22	0.1µM*	-6%	-5%
COc1ccc(-c2ccc(NS(=O)(=O)c3ccccc3Cl)cc2)nn1	?	-8%	-26	·	·	-9%
Cc1cc(C)n(-c2nc(NCCCO)c3c4c(sc3n2)CCCC4)n1	-5%	-29%	·	?	7.1µM*	·
C/C(=N\Nc1cccc2cccnc12)c1ccccn1	?	-10%	196	?	6.3µM*	i
O=C(CCc1ccccc1)NC(c1cccs1)c1cc(Cl)c2cccnc2c1O (stereo not drawn)	2.8µM*	?	-102*	?	1µM*	8.9µM*
O=C(CCl)N1CCN(S(=O)(=O)Cc2ccccc2)CC1	·	·	-76*	·	?	·
Cc1ccccc1N1CCN(c2ncnc3scc(-c4cccs4)c23)CC1	-43%	·	-67*	23µM*	10µM*	·
CCc1cc(/C(Cc2cscn2)=N\O)c(O)cc1O	-23%	-25%	-27	1%	-16%	-26%
CCCCc1ccc(NC(=O)N2CCN(c3cc(C)nc4ccccc34)CC2)c(C)c1	·	·	·	·	6.3µM*	·
SMILES	LASV entry inh	Vaccinia Venus	HCMV antiviral	MARV entry inh	HCV inhibitor	VACV mCherry inh
O=C(c1cc(-c2ccncc2)nc2ccc(Br)cc12)N1CCN(c2ccccn2)CC1	?	-9%	41	5.6µM*	-3%	·
COc1cc(C(CC(=O)Nc2ccc(Br)cn2)N2Cc3ccccc3C2=O)cc(OC)c1OC (stereo not drawn)	-4%[46.1 µM]	-6%	29	·	·	-11%
COc1cc(/C=N/Nc2nc(C)cc(C)n2)ccc1OC(=O)c1ccco1	?	-9%	-17	7%	-3%	-3%
CCCOC(=O)c1c(NC(=O)C2c3ccccc3Oc3ccccc32)sc2c1CCC(C)C2 (stereo not drawn)	6%[46.1 µM]	-2%	0	3%[46.1 µM]	·	-2%
COc1ccc(S(=O)(=O)NCc2nc(-c3ccccc3)no2)cc1	4%[46.1 µM]	-20%	-3	-14%[46.1 µM]	·	-13%
Cn1ccnc1SCc1cn2cc(Br)ccc2n1	?	-9%	-17	6.3µM*	6%	·
O=C(NC1=NCCS1)C1COc2ccccc2O1 (stereo not drawn)	?	6%	?	1µM*	0%	-5%
CC1CCN(S(=O)(=O)c2ccc3ncn(CC(=O)Nc4ccccc4C(F)(F)F)c(=O)c3c2)CC1	1%[46.1 µM]	-8%	-5	0%[46.1 µM]	·	-4%
CCN(CC)CCn1c(=N)n(CCO)c2ccccc21	0%	0%	17	-4%	0%	i
CC(C)C(c1nnnn1Cc1ccccc1)N1C(=O)C(=O)c2ccccc21 (stereo not drawn)	·	·	-30	·	·	·
CCN(CC)S(=O)(=O)c1cc(C(=O)Nc2cc(C)on2)ccc1Cl	12%[46.1 µM]	1%	-64*	-28%[46.1 µM]	?	-15%
O=C(Nc1ccc2c(c1)C(=O)NC2=O)c1ccccc1	·	-13%	?	·	6%	-4%
Cc1cc(S(=O)(=O)Nc2nc(CN3CCOCC3)nc3sc4c(c23)CCC4)cc(C)c1C	8%	-1%	-8	22%	-11%	-10%
C=CCOc1ccccc1CNc1ccc2c(c1)OCCO2	11µM*	-15%	·	?	?	-26%
Cc1ccc(OCCCNC2CCCC2)cc1	-1%	·	-6	16%	4%	·
CCOc1ccc(OCC(=O)Nc2ccc(S(N)(=O)=O)cc2)cc1	4%	·	?	?	20%	·
Cc1cc(NCCCN2CCOCC2)n2c(nc3ccccc32)c1C#N	0%	-7%	-9	?	-18%	15%
Cc1cc(OCc2cn(CC(=O)c3ccc(O)cc3)nn2)cc(C)c1C	-18%[46.1 µM]	·	·	·	·	·
CCOc1ccc(NC(=O)c2sc(-n3nc(C)c(CCC(C)C)c3C)nc2C)cc1	3%[46.1 µM]	-8%	14	28%[46.1 µM]	·	-12%
CC(=Nc1ccccc1)C1=C(O)C(Cc2ccc(O)cc2)NC1=O (stereo not drawn)	?	?	-69*	-24%	21%	-15%
COc1ccc2c(c1)OC[C@H]1[C@@H]2N2C(=O)[C@@H](C)NC(=O)[C@@]2(C)[C@H]1c1ccccc1	·	-4%	-15	·	-1%	i
CCOC(=O)c1cccc(NC(=O)Cn2c(=O)c3cccn3c3ccccc32)c1	?	-13%	38	·	·	-14%
CC(=O)CSc1nc2ccc(Nc3nc(N4CCOCC4)nc(N4CCOCC4)n3)cc2s1	-13%	·	-13	?	32µM*	·
COc1ccc(C2C(C(=O)N3CCCCC3)CCC(=O)N2c2cc(OC)c(OC)c(OC)c2)cc1 (stereo not drawn)	7.3µM*	·	·	11%	2%	·
CC1CCCN(C(=S)Nc2ccc(S(=O)(=O)N3CCCCC3)cc2)C1 (stereo not drawn)	-14%[46.1 µM]	-19%	-67*	-22%[46.1 µM]	8%	i
Cc1ccc(NC(=O)c2ccc(C)cc2)cc1	·	-9%	88	·	-2%	-14%
